Values without a mark were called inactive. The rule behind the calls is not given here.
Target: VTCN1, Q7Z7D3
Sequence (Q7Z7D3 whole entry): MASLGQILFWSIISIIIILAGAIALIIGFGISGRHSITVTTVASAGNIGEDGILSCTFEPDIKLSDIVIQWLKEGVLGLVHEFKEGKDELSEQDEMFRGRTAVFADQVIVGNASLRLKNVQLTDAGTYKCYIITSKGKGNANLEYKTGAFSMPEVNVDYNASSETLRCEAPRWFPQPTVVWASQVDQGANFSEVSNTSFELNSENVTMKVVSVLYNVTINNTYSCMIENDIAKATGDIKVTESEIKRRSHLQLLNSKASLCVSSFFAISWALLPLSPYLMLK

B1: d3r1_design_ppi_891_dldesign_0_cycle1_af2pred (protein)
chain: AEEALKEEMVKKAKEVAEKAAKAGYPEEAKQAAKAGAAFAPEKGEEIKKYAEEEIKKAEKEKEEKKKKEKEKKE
binding in a display sort: not found

B2: d4r1_design_ppi_104_dldesign_0_cycle1_af2pred (protein)
chain: MSIEERLEELEKRLYEEIKKKAEEYLEELEKESEKLAKLDPSLAEEAKKKYEEAKELYKDPETVYLSKSHAEENLEEVKKKIKELES
binding in a display sort: not found

B3: d4r2_design_ppi_34_dldesign_0_cycle0_af2pred (protein)
chain: SGAGQAKMERNAALSSLRAAKANPALAEIAAEDAIEAAKRALAVPEASPEVKEEAERVRKEAEAVGAAAKAAKAA
binding in a display sort: not found

B4: d4r2_design_ppi_49_dldesign_0_cycle0_af2pred (protein)
chain: GKIEELKKKLKEAEKKLEEAKEKLNKAKAEAESYRIRAEANKENKEKYLKKAEEIEKEEIEKAKKEIEEYEKEKKEAEKKLKEAKE
binding in a display sort: not found

B5: d4r1_design_ppi_219_dldesign_0_cycle1_af2pred (protein)
chain: AAEAEEYRKKAAEYIQELQELKTEIKATGTEEQAKKADEIWEEYKKKVKEAKEKYKDGTDLELAKALYKIAKENYEKLKELKE
binding in a display sort: not found

B6: d4r2_design_ppi_152_dldesign_0_cycle0_af2pred (protein)
chain: AAAAAEAEKAAAAATQKAEELAEKRGEEHGAEVGLKKYLENPEEAKKMGKEIYELGLKKYKELKKKEEEEK
binding in a display sort: not found

B7: d4r2_design_ppi_53_dldesign_0_cycle1_af2pred (protein)
chain: EEAKARAEKAFARAKALKARAKELKAKGEELFANAPELGEESLKRGKVYKLQAEQYEARAEEAEALGKELAAA
binding in a display sort: not found

B8: d4r1_design_ppi_174_dldesign_0_cycle0_af2pred (protein)
chain: SMEEKEAAEKMKELNEIAYEEYERVVKEGTEEAAREAMRRIMEKAKEHPYKETALKYVEVTLKHLKEEVSPEAAKAAEEELKRELA
binding in a display sort: not found

B9: d3r1_design_ppi_897_dldesign_0_cycle0_af2pred (protein)
chain: MEAKEKVKKLTEEAIKYAEEAGDKETAEEAKKGGEALLAGAKEAEELAKKNPVAGASLQEAVIKSAELFAKSIKEEVEKKK
binding in a display sort: not found

B10: d4r1_design_ppi_171_dldesign_0_cycle1_af2pred (protein)
chain: MKEIEEAQKKYKEALEKLKEVGEEYYQAVLDAIKNKGIEEAVKTAEKLAKELEKEDPEKGKKAKEAAELLKEAKKLIEKVRKE
binding in a display sort: not found

B11: d4r1_design_ppi_77_dldesign_0_cycle1_af2pred (protein)
chain: MKEEEKALEKANEYIEKAEELAKKALENGEGDEVFSEAGKLLEKAVEEAEKNKENREEILKRVQEVRDLLREAVLKRLKAE
binding in a display sort: not found

B12: d3r1_design_ppi_728_dldesign_0_cycle1_af2pred (protein)
chain: DIRENIKKLAKELKKEAEKLSEYDPELAKKAIEYAKKAEAAKTAEEAAKYATKAAEYVEKAEELAKKKKEELEK
binding in a display sort: not found

B13: d4r1_design_ppi_352_dldesign_0_cycle0_af2pred (protein)
chain: AAAEQNAKNLKEAEKAKKEAEEAKKLAKEDVAKGAEKLTEAAKKLAEIYEKASPEIQPYVAKELQEVAKAAQEAIKAKLEKDAA
binding in a display sort: not found

B14: d3r1_design_ppi_728_dldesign_0_cycle0_af2pred (protein)
chain: SLKESVDKKVEKLKEEAKKLAKYDPELAKKAIEYAEKAKKAKTLEEAGKYANKASEYIEEAEKKAKEKKEEEAK
binding in a display sort: not found

B15: d4r1_design_ppi_144_dldesign_0_cycle0_af2pred (protein)
chain: DEETKKAVEEAKKAAKEAEEIAKKYPELKPLAEQAKKAAKYAEKYAKENPIAAKNAMKATKAIAEEMKKLA
binding in a display sort: not found

B16: d3r1_design_ppi_734_dldesign_0_cycle0_af2pred (protein)
chain: SSEEELKLLTGKNALEILPEILKEAEKLLKEAKKTGDKEKLKEAIKQAENAIAAAKAAAIVDPKKAEEYKKKAEKLKKEAEKLL
binding in a display sort: not found

B17: d4r1_design_ppi_310_dldesign_0_cycle0_af2pred (protein)
chain: MEAIEEMRKKKEEAIKEAEESNPEEGAKIMEEAMKEIQEIANKAIKSSSSEEAKKILEEHEKLVEELEKKKEELKKKAEEEKK
binding in a display sort: not found

B18: d4r1_design_ppi_33_dldesign_0_cycle0_af2pred (protein)
chain: SEEEEKNAENLKKAAEELEKIAEEGIKKGASVEEIKKKLEEKGKEFAKKYPKNAKSYLELAKIVAKEAEKKLK
binding in a display sort: not found

B19: d3r1_design_ppi_729_dldesign_0_cycle0_af2pred (protein)
chain: DEEKKAKEAAEEAIKAKEKLGTGKEVKKTADEAFAAAKKATPEQAKALYKKLLEWFKEEKAKAEAEIAAA
binding in a display sort: not found

B20: d4r1_design_ppi_425_dldesign_0_cycle1_af2pred (protein)
chain: AAEAAAAAEKAAAAAGEKAGKAAAEHVAAGAKAGTLPQAVQDVLEQTSELKYKGDEVAAKAAYEAAREAAKAARAAA
binding in a display sort: not found

B21: d3r1_design_ppi_897_dldesign_0_cycle1_af2pred (protein)
chain: MEALKAVEEKMKEAIEYAKKAGDEELAKEAEKRRKALLAGAERAVEVAKKNPVAGASLAQAVIKSAELASEYFKELVEKKK
binding in a display sort: not found

B22: d4r1_design_ppi_144_dldesign_0_cycle1_af2pred (protein)
chain: DEEVKKAAKEAKEAAKEAEKLAKKDKSLKPLAEQAKKAAKYAEYYTKINPTLALNAAKAAKKIYEEMKKLA
binding in a display sort: not found

B23: d3r1_design_ppi_851_dldesign_0_cycle0_af2pred (protein)
chain: DEVKKLLEEAKKLAEKAEELAKKGGSVEEVEKAAEKAQEAAVKAIKLAAKTEDGEKLTKEAGKYAQKATQAAAEAKEKAKKEA
binding in a display sort: not found

B24: d4r2_design_ppi_0_dldesign_0_cycle1_af2pred (protein)
chain: VAKELAKKFQKAIEALFEASTIEEVPEARAKVKEARKIAREGVENPETAKEKLEEGVKLVEKKAKEMEEKKKKEEEEKLK
binding in a display sort: not found

B25: d4r1_design_ppi_339_dldesign_0_cycle1_af2pred (protein)
chain: AEEAEKAAKEAEEKAKEAEELAKEAAKLHPTYAQAFELLAKAFKKAAELLKKDYKEGKKYFEELKESFERAKKALAIAKKEKAA
binding in a display sort: not found

B26: d4r2_design_ppi_27_dldesign_0_cycle1_af2pred (protein)
chain: GKEKEEKEKAEKIVEEAKKELEEAKEYGKKTTKEEGAEKLEEVAKKLKEKAEEFLATGKEEWKHAGAKLESLAIRAELYAKGLRRE
binding in a display sort: not found

B27: d4r2_design_ppi_48_dldesign_0_cycle1_af2pred (protein)
chain: DFTAKAAAQAKKYKAEAKANAADPEKVGEVLAKALKAANEAKEAGNPAAAAALKAAADEILKINRESLLKEET
binding in a display sort: not found

B28: d4r2_design_ppi_24_dldesign_0_cycle1_af2pred (protein)
chain: SMEKEKEEELKNYAKQVAGKAFTYSDQLKEVAEKTGLEELKEKAEELEKLGKEALENPEKAKEYEAKAKEVFKEGRELYKKAK
binding in a display sort: not found

B29: d4r1_design_ppi_171_dldesign_0_cycle0_af2pred (protein)
chain: MEKIEEANKLLKKALELLKEVGEEYYKKVMEAIKTEGIDAAVEKAKEIAKELKKKDKEKGKIAEEAYKNLEKAKELIKEIYEE
binding in a display sort: not found

B30: d3r1_design_ppi_994_dldesign_0_cycle0_af2pred (protein)
chain: MEELEKVAKKILKEAKKRAEEAAKKGAESENGEEVFTKGLQETLEKASEEAEKAGLPDELAVKVLKEIVKYGNEVKKAALAARA
binding in a display sort: not found

B31: d3r1_design_ppi_981_dldesign_0_cycle1_af2pred (protein)
chain: MEEFAKEMEKWSEEAAKKYEEAKELAKKDPKEGVKVLEEAIKELEEKAKEYEKKGPYGKNIAKALNWLAKKFKELKKKIEAS
binding in a display sort: not found

B32: d4r1_design_ppi_339_dldesign_0_cycle0_af2pred (protein)
chain: SEKAEKAAKEAEEEAKKAKELAKEAAKLSPSYAAAFKKLAEAFKKAAKLLKEDYEKGLKEFKELKKSFELAKKAAAKAKAAAAA
binding in a display sort: not found

B33: d4r2_design_ppi_27_dldesign_0_cycle0_af2pred (protein)
chain: SEEEKKKKEAEKKVEEAKKKLEEAKKFAKEGKKEEGAKKLEEVAKELDEKADEFFASGSEEYREAGAKLGSLSIRAKLYAEGLKAK
binding in a display sort: not found

B34: d3r1_design_ppi_985_dldesign_0_cycle1_af2pred (protein)
chain: EEAEKLLKEIKEKSEKAIKLAEEGKIEEAEKELQEALKIAQELAKKYPEAAPEAAKIVNKAATELEKKKEEQKKKLE
binding in a display sort: not found

B35: d4r2_design_ppi_24_dldesign_0_cycle0_af2pred (protein)
chain: KKEEEEKEKLKNFAKQASGKAEALSDQLKDVAEKTGSEELKEKAKKLEELGKEAEKNPELGKKKEEEAKKVHKEGKEYYKAKK
binding in a display sort: not found

B36: d3r1_design_ppi_859_dldesign_0_cycle1_af2pred (protein)
chain: ESELLKQVAEAVQQAVKAALKDPEEAKKVVEKALELDAEKAIEVAKSLAEAYKIAGNEEKAAAAKKVAELLEKLSKERK
binding in a display sort: not found

B37: d4r1_design_ppi_104_dldesign_0_cycle0_af2pred (protein)
chain: MSIEERLEELEKRLTEETKKEAEENLKRLEEVAKELAELDPELAPEAKKALEEAKKLFEDPEKIFEAAALARESLEEFEKRLKELKE
binding in a display sort: not found

B38: d4r1_design_ppi_77_dldesign_0_cycle0_af2pred (protein)
chain: MKEKEEALKEAKKHLKEAEKLAEEAEKNGKGDELFSKLGKHLQEAAKYAEKNKENQEEINKELQKVAKKARDAILKVQKAR
binding in a display sort: not found
